Compounds with a hit are over-represented: about 1.1% of the library has one in this group of screens.
NR5A2 inv ag: NR5A2 inverse agonism in reporter assay; AID 602396; HEK293T StAR-luciferase reporter, LRH-1 transfected, 24 h; inhibition, % at 3.6 µM; 0.13% of 360,000 active; O00482;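 active = inhibition above the mean inhibition of all tested compounds plus 3 SD, cut at about 73% in these data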;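 also: 0% = DMSO wells and 100% = reporter-only cells lacking LRH-1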
COUP-TFII inh: inhibitors of human COUP-TFII (NR2F2); P24468; HEK293T NGFI-A luciferase reporter, luminescence; inhibition, % at 8.6 µM; 0.7% of 370,000 active; AID 686940;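 active = inhibition above a per-plate cutoff, mean inhibition of test wells between control levels plus 3 SD, cut at about 38% in these data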;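 also: cells cotransfected with COUP-TFII expression vector driving the NGFI-A reporter; 0% = median of COUP-TF2 test wells and 100% = reporter-only cells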
Target sequence (P24468 whole entry, looked up): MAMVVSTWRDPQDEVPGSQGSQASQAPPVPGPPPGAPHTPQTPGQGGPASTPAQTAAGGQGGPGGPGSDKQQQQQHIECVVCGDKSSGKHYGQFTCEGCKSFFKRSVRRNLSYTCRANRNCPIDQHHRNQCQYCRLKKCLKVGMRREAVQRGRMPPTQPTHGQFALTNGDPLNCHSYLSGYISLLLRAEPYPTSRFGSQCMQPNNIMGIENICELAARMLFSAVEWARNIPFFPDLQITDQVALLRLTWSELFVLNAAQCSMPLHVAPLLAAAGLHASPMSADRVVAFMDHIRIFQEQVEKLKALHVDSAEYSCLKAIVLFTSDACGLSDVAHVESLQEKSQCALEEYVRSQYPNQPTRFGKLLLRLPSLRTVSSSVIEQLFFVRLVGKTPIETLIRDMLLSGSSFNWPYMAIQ
SRC1 inh: inhibitors of human steroid receptor coactivator 1 (SRC1); Q15788; HEK293 GAL4-SRC1 luciferase reporter, luminescence; inhibition, % at 3.6 µM; 0.12% of 360,000 active; AID 588354;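 active = inhibition above the campaign mean plus 3 SD, with each screening campaign given its own cutoff, cut at about 60% in these data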;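 also: 0% = DMSO treated cells and 100% = gossypol at 36 µM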
NCOA2 inhibitor: inhibits human steroid receptor coactivator 2 | AID 651957 | 0.17% of 370,000 active | HEK293 GAL4-SRC2 luciferase reporter, luminescence | Q15596 | inhibition, % at 9 µM;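 active = inhibition above the mean inhibition of all tested compounds plus 3 SD, set per campaign, cut at about 52% in these data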;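 also: 0% = DMSO treated cells and 100% = cells given Gossypol at 36 µM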
GalR3 antagonist: blocks the human galanin receptor 3; O60755; HEK293 GalR3-CNG cAMP membrane potential fluorescence; galR3 body fused to GalR1 C-terminus; inhibition, % at 3 µM; 0.44% of 360,000 active;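 active = inhibition above the screen-wide average plus 3 SD, cut at about 13% in these data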;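 also: forskolin and galanin both at EC90 stimulate the cells; cAMP rise reported by CNG channel membrane potential dye signal; 0% = forskolin plus galanin with DMSO and 100% = forskolin alone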
Target sequence (O60755 1-299 limits assumed): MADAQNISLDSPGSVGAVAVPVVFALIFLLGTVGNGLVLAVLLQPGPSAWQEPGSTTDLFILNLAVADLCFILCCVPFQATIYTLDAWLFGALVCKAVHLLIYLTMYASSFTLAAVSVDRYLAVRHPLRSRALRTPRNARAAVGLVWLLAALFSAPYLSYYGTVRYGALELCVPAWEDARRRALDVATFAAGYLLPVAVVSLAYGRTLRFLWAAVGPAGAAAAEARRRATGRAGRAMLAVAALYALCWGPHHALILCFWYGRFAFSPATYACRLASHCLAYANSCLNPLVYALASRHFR
NCOA3 inh: inhibits human SRC3 coactivator | HEK293 GAL4-SRC3 luciferase reporter, luminescence | inhibition, % at 3.6 µM | 0.17% of 360,000 active | AID 588352;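 active = inhibition above a per-campaign cutoff, the mean of all compounds plus 3 SD, cut at about 60% in these data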;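 also: 0% = DMSO-treated cells and 100% = gossypol-treated cells at 36 µM; higher means less SRC3-driven luciferase light from the GAL4 reporter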
GalR3 conf: GalR3 (human) antagonism, confirmation. shares compounds with GalR3 antagonist. 59% of 1,600 active. inhibition, % at 3 µM. HEK293 GalR3 CNG cAMP biosensor, membrane potential fluorescence; galR3 fused to GalR1 carboxy tail; challenged with forskolin and galanin at EC90;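 active = inhibition above the primary screen's cutoff, the mean inhibition of all screened compounds plus 3 SD, cut at about 13% in these data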;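 also: 0% = forskolin plus galanin and 100% = forskolin alone with DMSO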
HEK-CNG parental: parental cell agonism counter-screen for GalR3 antagonists; shares compounds with GalR3 antagonist; HEK293-CNG parental cells, cAMP membrane potential fluorescence; normalised: DMSO wells 0%, forskolin wells 100%; activation, % at 3 µM; 10% of 1,600 active; AID 652268; in the data active = activation above about 1.3%
* marks the source's active call; other numbers are inactive results.

What do the screens show for `O=C(Nc1ccc(S(=O)(=O)N2CCCC2)cc1)c1ccc2c(=O)n3c(nc2c1)CCCCC3`?
NR5A2 inv ag: 8; COUP-TFII inh: -13; SRC1 inh: -22; NCOA2 inhibitor: -7; GalR3 antagonist: 3; NCOA3 inh: 27

How did COCCn1c(SCCCC(=O)c2ccc(Br)cc2)nnc1-c1ccncc1 do in these assays?
NR5A2 inv ag: 46; COUP-TFII inh: 33; SRC1 inh: 29; NCOA2 inhibitor: 14; GalR3 antagonist: 18*; NCOA3 inh: 23; GalR3 conf: 38*; HEK-CNG parental: 0

What do the screens show for `O=C(COC(=O)c1cccc(Br)c1)NC1CCCCCCC1`?
NR5A2 inv ag: 8; COUP-TFII inh: -2; SRC1 inh: -4; NCOA2 inhibitor: -14; GalR3 antagonist: -4; NCOA3 inh: -9

What do the screens show for `O=S1(=O)N[C@@H](Cc2ccccc2)COc2cc(NCCCN3CCOCC3)ccc21`?
COUP-TFII inh: 15; NCOA2 inhibitor: 6; GalR3 antagonist: -6

Results for Nc1cccc2c1CN(C1CCC(=O)NC1=O)C2=O (stereo not drawn) ?
COUP-TFII inh: -12; NCOA2 inhibitor: 5

How did COc1ccccc1CC(=O)N1CCCc2ccccc21 do in these assays?
NR5A2 inv ag: 0; COUP-TFII inh: 17; SRC1 inh: -2; NCOA2 inhibitor: 9; NCOA3 inh: 20; GalR3 conf: 3; HEK-CNG parental: 1

How did CCc1nc2ccc(C(=O)NCc3ccccc3OC)cn2c1N(CC)CCN(C)C do in these assays?
NR5A2 inv ag: -8; COUP-TFII inh: -1; SRC1 inh: -3; NCOA2 inhibitor: 1; GalR3 antagonist: 0; NCOA3 inh: -1

How did COC(=O)Cn1c2ccc(Cl)cc2c2nc(C)sc21 do in these assays?
NR5A2 inv ag: -8; COUP-TFII inh: 15; SRC1 inh: -12; NCOA2 inhibitor: -15; GalR3 antagonist: -3; NCOA3 inh: 23

Results for Cc1nnc(N/N=C/c2ccc([N+](=O)[O-])cc2)n1N ?
NR5A2 inv ag: 8; COUP-TFII inh: 21; SRC1 inh: 7; NCOA2 inhibitor: -26; GalR3 antagonist: 15*; NCOA3 inh: 4; GalR3 conf: 4; HEK-CNG parental: 0

Results for COC(=O)[C@]12C[C@H](CC(=O)NCc3cccc4ccccc34)C(=O)N(CCC3=CCCCC3)C1=C[C@H](COCc1ccccc1)O[C@@H]2C ?
COUP-TFII inh: -9; NCOA2 inhibitor: -19; GalR3 antagonist: -7

What do the screens show for `Nc1nnnn1/N=C\c1ccc(Cl)c([N+](=O)[O-])c1`?
NR5A2 inv ag: -3; COUP-TFII inh: -12; SRC1 inh: 17; NCOA2 inhibitor: -3; GalR3 antagonist: 18*; NCOA3 inh: 21; GalR3 conf: 14*; HEK-CNG parental: 0

How did Cc1cc(F)ccc1N1CCC(N2CCN(C(C)C)C(CCO)C2)CC1 (stereo not drawn) do in these assays?
NR5A2 inv ag: 19; COUP-TFII inh: 0; SRC1 inh: -14; NCOA2 inhibitor: 2; GalR3 antagonist: 18*; NCOA3 inh: -4; GalR3 conf: 1; HEK-CNG parental: 1

Results for COc1ccc(-n2c(C)cc(C3=NNC(=NC4CC4)SC3)c2C)cc1 ?
NR5A2 inv ag: -36; COUP-TFII inh: 1; SRC1 inh: -45; NCOA2 inhibitor: -66; GalR3 antagonist: -6; NCOA3 inh: -53

Results for Cc1ccc(C2C3=C(CC(C)(C)CC3=O)NC3=C2C(=O)c2ccccc23)cc1 (stereo not drawn) ?
NR5A2 inv ag: 8; COUP-TFII inh: -1; SRC1 inh: 5; NCOA2 inhibitor: -9; GalR3 antagonist: 22*; NCOA3 inh: 11; GalR3 conf: 19*; HEK-CNG parental: 0

Results for COc1cc(/C=C/c2ccc3cccc([N+](=O)[O-])c3n2)ccc1OCC(=O)O ?
NR5A2 inv ag: -32; COUP-TFII inh: 13; SRC1 inh: -7; NCOA2 inhibitor: -16; GalR3 antagonist: 67*; NCOA3 inh: 10; GalR3 conf: 66*; HEK-CNG parental: 0

Results for COc1cc(C(=O)O[C@H]2CC(C)=CC[C@@]3(C)CC[C@@](O)(C(C)C)[C@H]23)ccc1O ?
NR5A2 inv ag: 17; COUP-TFII inh: -3; SRC1 inh: 8; NCOA2 inhibitor: -6; GalR3 antagonist: 26*; NCOA3 inh: -18; GalR3 conf: 21*; HEK-CNG parental: 0

What do the screens show for `Cc1cc2cc(CN(Cc3ccco3)S(=O)(=O)c3c(C)ccc4nsnc34)c(=O)[nH]c2cc1C`?
NR5A2 inv ag: 10; COUP-TFII inh: -11; SRC1 inh: 3; NCOA2 inhibitor: 5; GalR3 antagonist: -3; NCOA3 inh: 27

Results for Cc1[nH]c(=O)c(C(=O)/C=C/c2ccccc2F)c2c1CCCC2 ?
NR5A2 inv ag: 65; COUP-TFII inh: 27; SRC1 inh: 62*; NCOA2 inhibitor: 61*; GalR3 antagonist: -8; NCOA3 inh: 87*

What do the screens show for `CN(C)C(=O)COc1ccc2ccc(=O)oc2c1`?
NR5A2 inv ag: 8; COUP-TFII inh: -10; SRC1 inh: 10; NCOA2 inhibitor: -1; GalR3 antagonist: -4; NCOA3 inh: -8

Results for CC(=O)OCC1OC(n2c(S)c(C#N)c(-c3ccccc3)c(C#N)c2=O)C(OC(C)=O)C(OC(C)=O)C1OC(C)=O (stereo not drawn) ?
NR5A2 inv ag: -8; COUP-TFII inh: -18; SRC1 inh: -5; NCOA2 inhibitor: -1; GalR3 antagonist: 57*; NCOA3 inh: -11; GalR3 conf: 87*; HEK-CNG parental: 1

How did C#Cc1ccc([C@H]2C=C(C(=O)NCc3ccccc3)O[C@@H](OCC)[C@@H]2CCCO)cc1 do in these assays?
NR5A2 inv ag: -9; COUP-TFII inh: 6; SRC1 inh: -2; NCOA2 inhibitor: 15; GalR3 antagonist: -3; NCOA3 inh: -6

Results for CCC(=O)OCCNc1cc(Sc2nccn2C)c2nonc2c1[N+](=O)[O-] ?
NR5A2 inv ag: -16; COUP-TFII inh: 13; SRC1 inh: 7; NCOA2 inhibitor: -33; GalR3 antagonist: 41*; NCOA3 inh: -1; GalR3 conf: 21*; HEK-CNG parental: 0

Results for CCCc1cc(=O)oc2c3c(cc(OCC(=O)NCc4ccncc4)c12)OC(C)(C)CC3 ?
NR5A2 inv ag: 24; COUP-TFII inh: 16; SRC1 inh: 7; NCOA2 inhibitor: 10; GalR3 antagonist: 15*; NCOA3 inh: 17; GalR3 conf: 7; HEK-CNG parental: 0

What do the screens show for `CC(C)(C)OC(=O)CC[C@@H](C(=O)NCCCCCCCCCCC(=O)N1CCN(C(=O)OC(C)(C)C)CC1)n1cc(CCCCCNC(=O)OC(C)(C)C)nn1`?
NR5A2 inv ag: 7; COUP-TFII inh: 1; SRC1 inh: -7; NCOA2 inhibitor: -17; GalR3 antagonist: -4; NCOA3 inh: 8

What do the screens show for `O=C(COC(=O)/C=C/c1cccc(F)c1)Nc1ccc2[nH]c(=O)[nH]c2c1`?
NR5A2 inv ag: -34; COUP-TFII inh: -5; SRC1 inh: -14; NCOA2 inhibitor: 11; GalR3 antagonist: -5; NCOA3 inh: -68

How did COc1ccc2[nH]c3c(N4CCc5ccccc5C4)ncnc3c2c1 do in these assays?
NR5A2 inv ag: -15; COUP-TFII inh: 20; SRC1 inh: -55; NCOA2 inhibitor: -48; GalR3 antagonist: -3; NCOA3 inh: 1

Screening data deposited in PubChem by The Scripps Research Institute Molecular Screening Center.
